Screening data: PubChem BioAssay, Center for Chemical Genomics, University of Michigan
This excerpt belongs to a sample that is enriched for hits.
Dicer inh: inhibitors of human Dicer processing of pre-microRNA; cat-ELCCA pre-miR-21 Dicer processing, chemiluminescence; stronger effect = higher value; z-score at 25 µM; actives 6% (n = 47,000); in the data active = z-score above about 3, passing the limit was not always enough;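 note: higher signal means more uncleaved substrate so more Dicer inhibition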
Each line names hits and unclear results; the compound was inactive in the other large screens.

COc1ccc(NC(=O)CSc2nnc(-c3csc4c3CCCC4)o2)cc1	none
Cc1cc(N2CCOCC2)nc(N2CCOCC2)n1	none
COc1ccc2c(c1)C1=NN(C(C)=O)C(c3ccc(Br)cc3)C1CC2 (stereo not given)	none
CC(=O)c1sc2nc(C)cc(C)c2c1N	none
Cc1ccc(-c2nnc(N3CCOCC3)c3ccccc23)cc1C	none
O=C(c1nn2c(c1Br)NC(c1ccccc1)CC2C(F)(F)F)N1CCOCC1 (stereo not given)	Dicer inh 5.2
CCCCc1c(O)nc(SC)[nH]c1=O	none
CN(C)Cc1ccc(CSCCNC(=O)Nc2ccc(OCc3ccccc3)cc2)o1	none
NC1=NC(c2ccccc2)N2C(=N1)Sc1ccccc12 (stereo not given)	none
COCCN1C(=O)c2oc3ccccc3c(=O)c2C1c1ccc(O)cc1 (stereo not given)	none
CC(=O)N[C@@H](Cc1ccc(Br)cc1)C(=O)O	none
COc1ccc2[nH]c(C)c(CN3CCC(C)CC3)c(=O)c2c1	Dicer inh 3.48
O=c1[nH]cnc2c1ncn2COCCO	none
O=C(O)CCC(C(=O)O)N1C(=O)c2ccccc2C1=O (stereo not given)	Dicer inh 3.2
COc1ccccc1C1Nc2ccccc2NC2=C1C(=O)CC(c1cccs1)C2 (stereo not given)	none
Cc1ccc(C2C3C(=O)N(C(C)C)C(=O)C3ON2c2ccc(Cl)cc2)cc1 (stereo not given)	none
Cc1nn(-c2ccccc2)c2c1C(c1ccc(Cl)cc1)C(C#N)=C(N)O2 (stereo not given)	none
CCOC(=O)c1ccc(N2CC3CCCCN3C2c2cccc(OC)c2O)cc1 (stereo not given)	none
COc1cccc(C2C3=C(CC(c4ccccc4)CC3=O)Nc3ccccc3N2C(=O)C2CC2)c1 (stereo not given)	Dicer inh 3.7
Cc1noc(C)c1NC(=O)NCc1cc2ccccc2s1	none
Nc1ccccc1Sc1ccc(-c2cnc3ccccc3n2)cc1[N+](=O)[O-]	none
COc1cccc(CN(C)C)c1O	none
CCCCCC(C)NC(=O)C1c2ccccc2Oc2ccccc21 (stereo not given)	none
C=CCOC(=O)C1=C(C)N=C2SCCC(=O)N2C1c1cccc(F)c1 (stereo not given)	none
CN(C)c1nc(Oc2ccc(=O)n(C)n2)nc(N2CCOCC2)n1	none
Cc1ccc(-n2ncc3c2ncn2c(COc4ccccc4C)nnc32)cc1	none
CCn1c(=O)n(CC)c2cc3nc4c(nc3cc21)C(=O)c1ccccc1-4	none
CCOCCOC(=O)C1=C(C)NC2=C(C(=O)CC(c3cccs3)C2)C1c1ccc(O)c(OC)c1 (stereo not given)	Dicer inh 5
CCOC(=O)Cn1c(=O)c2ccsc2c2c(C#N)c(SC)sc21	none
CC1CCC2C(=O)N(c3cccc(O)c3)C(=O)C2C1 (stereo not given)	none
Cc1sc2ncnc(SCC(=O)NCc3ccco3)c2c1C	none
Cc1ccc(NC2=CC(=O)CC(C)(C)C2)cc1C	Dicer inh 3.5
COCOc1ccc(C(=O)O)cc1OC	none
O=C(CSc1nnc(-c2ccc(Br)cc2)o1)NC1CCCCC1	none
O=C(Cn1nnc(N2CCCCC2)n1)c1ccccc1	none
O=C1OC(COc2ccccc2)CN1c1ccccc1 (stereo not given)	Dicer inh 3.4
Cn1c(NCc2ccco2)nc2c1c(=O)n(Cc1ccccc1)c(=O)n2C	none
Cc1c(Cc2ccccc2)c(-n2ccnc2C)n2c(nc3ccccc32)c1C#N	none
Cc1ccc(C(C)C)c(OCc2nc3ccccc3n2C)c1	none
O=C1c2cccc3cccc(c23)C(=O)N1c1ccccc1	none
COc1ccc(C2Nc3ccc(C)cc3-c3cc(C)nn32)cc1O (stereo not given)	none
O=C(c1cn(CCOc2ccccc2Cl)c2ccccc12)C1CC1	none
Cc1cc(NC(=O)Nc2cc(S(=O)(=O)N(C)C)ccc2C)c(C(F)(F)F)o1	none
COc1ccc(C(O)(c2ccccc2OC)c2ccc(OC)cc2OC)c(OC)c1	none
CCCn1c(NCc2ccccn2)nc2ccccc21	none
CCN(CC)C(=O)Cn1cc(C(=O)c2cccs2)c2ccccc21	none
CCc1cccc(C)c1N1C(=O)CCCC1=O	none
CCOC(=O)c1sc(N2CCCC2)c2c1CC(C)(C)CC2=O	none
C=CCn1c2ccc(Br)cc2c2cc(Br)ccc21	none
CC(=O)c1ccc(NC(=O)CSCC(=O)O)cc1	Dicer inh 4.3
CCSc1nc2ccccc2n1CC(N)=O	Dicer inh 6.7
CN(/N=C1\CCCc2occ(C(=O)O)c21)c1ncc(Cl)cc1C(F)(F)F	none
COCCOC(=O)C1=C(C)NC2=C(C(=O)CC(C)(C)C2)C1c1ccc(OC)c(OC)c1 (stereo not given)	Dicer inh 3.71
COc1ccccc1-n1c(C)c(C(=O)O)c2cc(OC)c3ccccc3c21	Dicer inh 4.6
CC(C)[C@H](NC(=O)OCc1ccccc1)C(=O)O	none
O=C1CC(Sc2cccs2)C(=O)N1c1ccc(F)cc1 (stereo not given)	none
O=C(O)CCC(=O)Nc1nncs1	none
CC(C)(C)c1csc(NNC(=O)c2ccc(Cl)cc2)n1	none
CN(C)/C=C/C(=O)c1ccc(C#Cc2ccccc2)cc1	none
O=c1c2cc(-n3cccc3)ccc2oc2ncccc12	none
O=C(NCCCCCCNC(=O)NCc1ccccc1)NCc1ccccc1	none
CC1CC(=O)Nc2ccccc2N1C(=O)c1ccco1 (stereo not given)	none
